M1 PAM parental: counter-screen for M1 PAMs: effect in parental CHO-K1 cells | ATP EC20, Fluo-8 calcium fluorescence; 0% at ATP EC20, 100% at ATP max | 360,000 compounds, 0.02% hits | activation, % at 3 µM | AID 602247;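 active = activation above the run cutoff, the mean activation of all test compounds plus 3 SD, cut at about 40% in these data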;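 note: peak over basal fluorescence ratio in a 140 s read after ATP addition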
M1 PAM: positive allosteric modulators of human M1 muscarinic receptor | CHO-K1 hM1, Fluo-8 calcium fluorescence, ACh EC20; 0% = ACh EC20, 100% = maximal ACh | activation, % at 3 µM | 360,000 compounds, 0.088% hits | P11229; in the data active = activation above about 19%, passing the limit was not always enough
Target sequence (P11229 whole entry, looked up): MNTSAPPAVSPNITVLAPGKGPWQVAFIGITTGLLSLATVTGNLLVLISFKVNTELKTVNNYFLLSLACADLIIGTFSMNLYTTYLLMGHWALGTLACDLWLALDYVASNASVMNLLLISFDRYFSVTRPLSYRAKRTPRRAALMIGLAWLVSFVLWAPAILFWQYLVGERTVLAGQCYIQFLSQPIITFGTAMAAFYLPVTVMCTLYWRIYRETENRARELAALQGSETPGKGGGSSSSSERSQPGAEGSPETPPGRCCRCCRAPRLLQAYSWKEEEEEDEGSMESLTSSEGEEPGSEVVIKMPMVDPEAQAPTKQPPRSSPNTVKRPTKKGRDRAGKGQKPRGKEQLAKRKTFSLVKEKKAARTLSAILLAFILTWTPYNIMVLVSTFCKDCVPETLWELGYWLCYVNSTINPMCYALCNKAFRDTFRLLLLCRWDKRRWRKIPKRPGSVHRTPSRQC
M1 antag: antagonists of human M1 muscarinic receptor | P11229 | CHO-K1 hM1, Fluo-8 calcium fluorescence, ACh EC80 antagonist | 360,000 compounds, 1.3% hits | AID 588852 | inhibition, % at 3 µM;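 active = percent inhibition above its own plate's cutoff, namely the mean of that plate's compound wells plus 3 SD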;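 note: peak over basal fluorescence ratio during 140 s after agonist addition; 0% = ACh EC80 plus DMSO and 100% = DMSO alone without agonist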
M1 ag parental: nonselective activator or artifact in parental CHO-K1 cells; 360,000 compounds, 0.48% hits; activation, % at 3 µM; AID 602248; Fluo-8 calcium fluorescence; scaled to maximal ATP response, vehicle zero; in the data active = activation above about 15%;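 note: untransfected CHO-K1 host cells lacking M1 receptor as counterscreen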
CHRM1 agonist: activates human CHRM1 receptor; 360,000 compounds, 0.33% hits; CHO-K1 hM1, Fluo-8 calcium fluorescence, agonist mode; 0% DMSO, 100% acetylcholine EC100; activation, % at 3 µM; AID 588814;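 active = activation above the run's mean compound activation plus 3 SD, cut at about 16% in these data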;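 note: peak over basal fluorescence ratio within a 140 s kinetic read after compound addition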
CHO-K1 Ca antag: counter-screen for M1 antagonists: effect in parental CHO-K1 cells; ATP-induced calcium, Fluo-8 fluorescence; inhibition, % at 3 µM; 360,000 compounds, 0.6% hits;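 active = inhibition above a per-plate cutoff, the plate's mean sample inhibition plus 3 SD, cut at about 24% in these data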;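 note: 0% = DMSO plus EC80 ATP and 100% = DMSO alone without ATP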
An asterisk follows results filed as active; . = no result shown. The list is not random: actives were taken first. Their share in the collection is about 2.3%.

SMILES	M1 PAM parental	M1 PAM	M1 antag	M1 ag parental	CHRM1 agonist	CHO-K1 Ca antag
Nc1ccc2ccc3cccc[n+]3c2c1	19.9	-12.1	22.1	32.3*	10.5	-8.8
COc1ccc(-n2nnnc2C(c2cccc3ccccc23)N2CCC3(CC2)C(=O)NCN3c2ccccc2)cc1 (stereo unspecified)	-7.1	8.2	-40.1	-0.1	2.7	-3.0
O=c1[nH]c(=S)n(CCC2=CCCCC2)c(O)c1C=NCCCn1ccnc1	-5.8	-17.4	30.4*	-0.1	-5.3	25.3*
C[C@]12CCC3C(CC[C@H]4C[C@@H](O)CC[C@]34C)C1C[C@H](Br)[C@@H]2O (stereo partly specified)	16.5	-9.8	-5.0	6.3	0.2	-4.5
O=C(Nc1cccc(Cl)c1)OCC#CCN1CCCC1	-0.5	-23.1	62.2*	2.5	44.9*	-14.9
CC(=O)OC1C=CC2[C@H]3Cc4ccc(O)c5c4[C@@]2(CCN3C)C1O5 (stereo partly specified)	8.6	2.4	-1.6	0.1	-5.6	-12.5
COC(=O)C(=O)N1CC2(C)CNCC(C)(C1)C2=O	9.3	9.7	-11.4	0.2	-4.6	-11.0
CC1(C)CN=C(Nc2ccc(F)c(Cl)c2)S1	11.4	0.7	-9.9	29.8*	12.5	-14.5
COC(=O)C1=C(c2cccc(OCc3ccccc3)c2)C[C@@H]2CC[C@H]1N2C(=O)NCc1ccc(F)cc1	-2.3	-33.8	38.1*	-0.1	-12.7	-5.7
COc1ccc(C(=O)C2CCCN(Cc3ccon3)C2)c(OC)c1 (stereo unspecified)	-4.8	1.0	-1.8	0.0	-7.7	5.8
COC1CCC(OC2CC(C3(C)CCC4(CC(O)C(C)C(C(C)/C=C(\C)C(=O)C(C)CC(C)C(=O)O)O4)O3)OC3(OC(C4OC(O)(CO)C(C)CC4C)CC3C)C2C)OC1C (stereo unspecified)	5.0	1.9	-7.3	0.7	2.1	-15.5
CC1CN1P(=O)(Oc1ccccc1)N1CC1C (stereo unspecified)	7.5	5.0	-5.7	0.7	-1.8	-5.5
CCOc1cc2c(cc1OCC)-n1cccc1C(c1ccc(OC)cc1)NC2 (stereo unspecified)	13.9	3.7	-6.7	17.8*	-4.7	2.8
COc1ccc(C(=O)NC(=S)N2C[C@H]3C[C@H](C2)c2cccc(=O)n2C3)cc1	-2.6	3.0	-8.5	0.3	-2.3	0.9
COc1ccc2c(C)c(CC(=O)N3C[C@H]4C[C@@H](C3)c3cccc(=O)n3C4)c(=O)oc2c1C	9.8	2.4	-9.5	0.3	-7.8	3.3
O=c1c2ccccc2nc(CNc2ccccc2)n1-c1ccccc1	15.4	3.5	-13.7	0.6	4.5	-10.9
O=P(Nc1ccccc1)(Nc1ccccc1)Oc1cccc(Cl)c1	5.4	-20.0	30.3	41.5*	9.5	2.9
CC(=O)c1cccc(NC(=O)N2C[C@H]3C[C@@H](C2)c2cccc(=O)n2C3)c1	-17.6	5.1	-12.1	0.0	-2.6	29.1*
CCOC(=O)C1(CCCc2ccccc2)CCN(C2CCCC2)CC1	-2.3	-17.6	11.8	0.8	-13.7	4.5
CCOc1cccc(=NC2CCCCC2)c2c(C)n(C)c(C)c12	20.9	4.8	-5.4	1.8	-5.5	-19.9
CC(=O)OC1C(O)C2=C3C4(C)C1C(C)(C)C(=O)CC4C3(O)C(OC(C)=O)C1(CC1C)C2=O (stereo unspecified)	-7.1	.	.	0.4	.	-6.8
COc1ccccc1OCC(=O)N1CCCC(N2CCN(c3ccc(F)cc3)CC2)C1 (stereo unspecified)	0.9	-2.9	9.9	0.5	-4.5	1.1
CCCC(CCC)C(=O)OC[N+](C)(C)CCOC(=O)C(O)(c1ccccc1)C1CCCC1 (stereo unspecified)	3.3	-30.7	99.1*	0.4	-12.3	0.3
O=C(c1ccccc1)C(CN1CCCC1)c1ccccc1 (stereo unspecified)	25.8	-25.6	50.9*	-0.1	-6.5	1.8
Cc1nc(SCc2c(Cl)cccc2Cl)nc(OC(=O)N(C)C)c1C	15.3	8.0	-1.6	1.5	4.6	-9.0
SMILES	M1 PAM parental	M1 PAM	M1 antag	M1 ag parental	CHRM1 agonist	CHO-K1 Ca antag
O=C1NC(=O)C(CCc2ccncc2)(CCc2ccncc2)C(=O)N1CCc1ccccc1	6.6	6.5	1.4	17.2*	-7.1	10.4
Cc1[nH]c2ccccc2c1CCCNC1CCCCC1	-13.9	-1.6	-1.4	-0.1	-5.3	19.5
COc1ccc(CN2CCCC(C(=O)c3ccc(Cl)cc3)C2)c(OC)c1 (stereo unspecified)	18.5	-23.5	38.6*	7.4	-5.5	-7.3
C=CCN1Cc2ccccc2-n2nncc2C1	1.2	3.7	0.2	-0.1	-9.0	11.7
CN1CCc2c(c(N3CCCCC3)nc3n[nH]c(N)c23)C1	18.0	4.1	-2.2	0.2	-6.7	-17.0
Cc1ccc(C(=O)N2CC2C)cc1 (stereo unspecified)	-3.7	12.3	-18.2	0.1	0.8	-3.6
Cc1cccc(NP2(=O)NCCCN2)c1	10.0	0.8	-7.1	0.7	-0.7	-14.6
Cc1[nH]c2ccccc2c1CCN	-8.3	-3.8	18.4	0.0	-0.8	29.2*
Fc1ccc(C(OCCN2CCN(CCCc3ccccc3)CC2)c2ccc(F)cc2)cc1	11.2	-19.6	26.4	1.5	-7.0	3.7
C[C@]12CCC3C(CC[C@H]4C[C@@H](O)CC[C@]34C)C1CC[C@@H]2N (stereo partly specified)	25.3	3.8	-5.2	18.6*	-5.9	11.4
C=CC[C@@H](CC/C=C/C=C/CC/C=C\[C@@H]1CSC([C@@H]2C[C@@H]2C)=N1)OC	-11.9	18.9	0.1	-0.1	9.7	18.4
CCOC(C(=O)OCCC[N+](C)(CC)CC)(c1ccccc1)c1ccccc1	7.3	-35.2	97.8*	0.6	-15.3	-10.1
O=C(Nc1ccc(F)c([N+](=O)[O-])c1)N1C[C@H]2C[C@@H](C1)c1cccc(=O)n1C2	-10.1	-3.8	15.7	0.0	-1.3	-0.7
CC(C)(C)C(=O)OC[N+](C)(C)CCOC(=O)C(O)(c1ccccc1)C1CCCC1 (stereo unspecified)	23.8	-25.2	98.2*	1.0	-6.6	-16.2
COC(=O)C1=C(c2ccccc2)C[C@@H]2CC[C@H]1N2C(=O)NCc1ccccc1	-6.1	8.5	-11.6	-0.2	-10.3	-5.9
Cn1cc(C(=O)OCC(=O)NC2CCCCC2)c2ccccc21	6.8	-2.0	4.3	-0.2	-5.9	-4.8
O=C(Nc1ccc(Cl)cc1)OC1CN2CCC1CC2 (stereo unspecified)	5.2	-13.8	21.5	10.0	-0.1	3.9
CCN(CC)CCCOC(=O)C(OC)(c1ccccc1)c1ccccc1	3.2	-36.4	98.8*	0.3	-12.5	-6.2
O=[N+]([O-])c1cccc(CN2CCN(Cc3ccc(Br)cc3)CC2)c1	-4.0	-28.9	27.2*	5.9	-11.8	8.5
CCC(=NCc1ccco1)c1c(O)n(-c2ccccc2)c(=O)[nH]c1=O	6.6	6.1	-0.8	-0.6	-2.4	29.4*
COc1ccc(-n2c(O)c(C(C)=NCCc3c[nH]c4ccccc34)c(=O)[nH]c2=O)cc1	5.4	13.7	-18.9	0.3	-2.4	-5.7

Screening data from PubChem.
